The values below come from PubChem BioAssay AID488969 (Vanderbilt High Throughput Screening Facility, 2010).

Over roughly 110,000 compounds, “z-score” has its median near -0.1; the highest 2% begin near 2. The list comes from a sample in which the highest values are over-represented; it also holds similar structures and randomly drawn compounds. Active and inactive are the calls of the source.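 The calls were made as follows: active = z-score in the third read window above 3 or below -3; inactive = the rest.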

The target of the experiment is Metabotropic glutamate receptor 8 (Rattus norvegicus) (UniProt P70579). Nature of the experiment: mGluR8 Gi/Go-coupled signaling modulation – cell-based, rat, thallium flux, HTS, primary screen (AID 488969). The following applies: HEK293 rat mGluR8, GIRK (G protein-gated inwardly rectifying potassium channel) thallium flux, FluoZin2; at 10 µM; stronger effect = higher value; submaximal glutamate (EC20) added with thallium.
Metabotropic glutamate receptor 8 (Rattus norvegicus), sequence (P70579 whole entry, looked up): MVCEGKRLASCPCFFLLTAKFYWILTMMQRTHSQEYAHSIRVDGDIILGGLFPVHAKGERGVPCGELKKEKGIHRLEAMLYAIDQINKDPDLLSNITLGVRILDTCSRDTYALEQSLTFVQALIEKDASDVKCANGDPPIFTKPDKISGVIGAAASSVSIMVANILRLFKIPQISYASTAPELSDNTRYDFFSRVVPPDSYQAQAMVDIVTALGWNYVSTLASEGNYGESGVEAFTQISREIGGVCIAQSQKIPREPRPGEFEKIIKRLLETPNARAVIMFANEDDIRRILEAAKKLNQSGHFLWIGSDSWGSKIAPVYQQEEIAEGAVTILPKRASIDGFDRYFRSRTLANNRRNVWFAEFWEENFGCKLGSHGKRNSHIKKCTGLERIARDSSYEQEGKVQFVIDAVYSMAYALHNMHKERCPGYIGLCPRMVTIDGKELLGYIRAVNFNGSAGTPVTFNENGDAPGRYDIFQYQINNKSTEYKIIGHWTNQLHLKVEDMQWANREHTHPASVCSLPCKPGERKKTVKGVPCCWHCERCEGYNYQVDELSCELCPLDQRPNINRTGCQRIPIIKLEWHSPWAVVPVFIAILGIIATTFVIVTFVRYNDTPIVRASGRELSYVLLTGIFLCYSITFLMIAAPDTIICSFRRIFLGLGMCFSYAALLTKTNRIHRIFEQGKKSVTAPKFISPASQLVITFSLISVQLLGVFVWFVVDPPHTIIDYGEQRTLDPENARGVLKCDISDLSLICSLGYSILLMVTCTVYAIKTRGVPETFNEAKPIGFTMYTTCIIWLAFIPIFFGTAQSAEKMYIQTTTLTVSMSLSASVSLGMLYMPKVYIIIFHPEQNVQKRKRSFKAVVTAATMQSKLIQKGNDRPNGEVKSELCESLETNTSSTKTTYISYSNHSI
Take `O=C(Nc1ccccc1N1CCN(c2ccc(F)cc2)CC1)C12CC3CC(CC(C3)C1)C2`: the z-score is -1.97.
The same measure for `N#C/C(=C\c1c(N(Cc2ccccc2)Cc2ccccc2)nc2ccccn2c1=O)C(N)=O`: -1.96.
Turning to `O=C(NNC(=S)Nc1ccccc1)C1CC1`, the z-score was -0.336.
The same measure for `Cc1ccc(NC(=O)c2nccnc2C(=O)O)cc1C`: -0.208; for `CC1CCc2nn(CC(=O)NCCCN3CCOCC3)cc2C1` (stereo not drawn): -0.0438.
For `CCNC(=O)CN(CCc1ccccc1)S(=O)(=O)c1ccc(OC)cc1`, the z-score is -0.329.
With `Cc1ccc(C(=O)NCCNc2ccc(Cl)cc2[N+](=O)[O-])o1`, the z-score is -0.083.
With `O=C(Nc1nnc(-c2cccs2)o1)c1ccco1`, the z-score was -0.203.
On to `COc1ccc(C(=O)NC(=S)NC(C)C)cc1Br`, for which the z-score is 1.79.
The molecule `CC(C)C(=O)Nc1cccc(NC(=O)c2ccc(Cl)cc2Cl)c1` returned a z-score of -0.304.
As to `CNc1oc(-c2ccco2)nc1C#N`, the z-score is 0.498.
The value for `Cc1nn(C(C)C(=O)NCc2ccccc2)c(C)c1[N+](=O)[O-]` (stereo not drawn) was 0.375; that for `CCOC(=O)Cn1c(=N)n(CCOc2ccc(OC)cc2)c2ccccc21` was 2.74.
As to `COc1ccc2nc(/N=C/c3c(C)[nH]n(-c4ccc(C)cc4C)c3=O)sc2c1`, the z-score is 15.7 (active).
The same measure for `C=CCNC(=O)c1nn2cccnc2c1Cl`: -0.068; for `C/C(=N\NC(=O)c1nonc1N)c1cccs1`: 0.127; for `COC(=O)c1cc2ccccn2c2c(C(=O)OC)c(C(=O)OC)cc1-2`: 0.219.
Consider `OC(CNCC1CCCO1)Cn1c2ccc(Cl)cc2c2cc(Cl)ccc21` (stereo not drawn), for which the z-score was determined as 0.381.
The value for `O=C(Oc1ccc(N2C(=O)CCC2=O)cc1)c1ccco1` was -0.374.
For `CNC(=S)N1CCN(C(=O)C2CCCO2)CC1` (stereo not drawn), the z-score worked out at -0.25.
Molecule `CC1CCc2nc(NC(=O)CN3CCN(Cc4ccc5c(c4)OCO5)CC3)sc2C1` (stereo not drawn) showed a z-score of 2.47.
Consider `CCN(CC)C(=O)C1CCCN(C(=O)Nc2ccc(NC(=O)N3CCCC(C(=O)N(CC)CC)C3)cc2)C1` (stereo not drawn), for which the z-score is -0.196.
For `CCCCCCN1N=C(C)C(C(=O)c2ccc(Cl)cc2)C1=O` (stereo not drawn), the z-score was 0.521.
With `Cc1ccc(S(=O)(=O)NCC(=O)N(CC(=O)NCc2ccco2)Cc2ccc3c(c2)OCO3)cc1`, the z-score is -0.622.
Molecule `COc1cccc(C(=O)CN2CCN(S(=O)(=O)c3ccc(Br)cc3)CC2)c1` registered a z-score of -0.472.
`CCCS(=O)(=O)N1CCC(C(=O)NCc2ccco2)CC1`: the z-score turned out to be 0.18.
The value for `O=C(Nc1nnc(SCc2ccc(F)cc2)s1)C1CC(=O)N(c2ccc3c(c2)OCCO3)C1` (stereo not drawn) was 3.68 (active).
`O=C(CCCn1c(=S)[nH]c2cc3c(cc2c1=O)OCO3)N1CCN(c2ccc(Cl)cc2)CC1`: the z-score was -0.36.
For `O=c1c2c(nc3c(-c4cccc5ccccc45)c[nH]n13)CCC2`, the z-score was -0.52.
Take `N#CC1=C(S)N=C(N)C(c2nc(-c3ccccc3)cs2)C12CCCC2` (stereo not drawn): the z-score is 0.271.
The value for `CCc1ccc(-c2nc(CN3CCC(C(=O)NCCN(CC)c4ccccc4)CC3)c(C)o2)cc1` was 1.17; that for `O=C1CC(C(=O)Nc2ccccc2)C2(CCCC2)O1` (stereo not drawn) was -0.154; that for `O=C(CSCc1cccc(Br)c1)N=Nc1c(O)[nH]c2ccccc12` was -0.113.
Molecule `CCC1CCCCN1CCn1c(=S)[nH]c2cc(OC)c(OC)cc2c1=O` (stereo not drawn) had a z-score of 2.07.
In turn, `Cc1ccc(OCCCSc2ncccn2)cc1C` registered a z-score of -0.106.
Turning to `O=C(NCc1ccccc1)/C(=N\O)c1ccccc1`, the z-score was 0.503.
With `CN(C(=O)Nc1ccc(S(=O)(=O)N(C)C)cc1)C1CCCCC1`, the z-score was -0.0267.
The value for `COC(=O)c1sc(NC(=S)NC(=O)c2ccccc2)nc1C` was 2.47; that for `Cc1ccc(C(=O)COc2ccccc2-c2ccccc2)cc1` was -0.229.
Turning to `Cc1cccc(-c2n[nH]c(=S)n2/N=C/c2ccc(C)o2)c1`, the z-score came to 0.433.
As to `O=C1Nc2ccccc2S/C1=C/Nc1cccc(Cl)c1`, the z-score came to -0.29.
In the case of `COc1ccc(OCC(=O)O/N=C(\N)Cc2ccc(Cl)cc2Cl)cc1`, the z-score was 0.353.
Regarding `S=c1[nH]nc(-c2ccco2)n1/N=C/c1ccc(Cl)cc1`, the z-score is -0.0483.
Turning to `CCC(C)NC(=O)COc1ccc(Br)c(C)c1` (stereo not drawn), the z-score is 0.482.
The molecule `CN(C)c1ccc(NC(=O)c2ccc([N+](=O)[O-])cc2Cl)cc1` had a z-score of -0.282.
The same measure for `O=C(Oc1c(Cl)cc(Cl)c2cccnc12)c1ccco1`: 3.13 (active); for `O=C(Nc1ccc([N+](=O)[O-])cn1)c1cc(-c2cccc(Cl)c2)nc2ccccc12`: -0.658; for `CC(C)(C)c1n[nH]c(=S)n(/N=C/c2cccs2)c1=O`: 0.25.
The same measure for `O=C(C1CCC(CNS(=O)(=O)c2cccc3cccnc23)CC1)N1CCc2ccccc21` (stereo not drawn): -0.0229; for `COc1ccc(-c2nsc3c(SCC(=O)Nc4cc(C)ccc4C)ncnc23)cc1`: 0.00156; for `CC(=O)c1ccc(N2CCCC2)c(F)c1`: 2.4.
As to `O=C(NCCCN1CCC(Cc2ccccc2)CC1)C1CC(=O)N(C2CCCCCC2)C1` (stereo not drawn), the z-score was 1.25.
Take `O=C(Nc1ccccc1Sc1ccccc1)C1CCCO1` (stereo not drawn): the z-score is -0.775.
`CCc1nnc(NC(=O)CSc2nnc(-c3ccncc3)n2C)s1`: the z-score was -1.78.
With `CCC(=O)N1CCN(c2ccccc2NC(=O)COc2cc(C)ccc2C(C)C)CC1`, the z-score was 0.696.
Turning to `C=CCSc1nc2sc3c(c2c(=O)n1CC)CCc1ccccc1-3`, the z-score turned out to be 2.62.
Molecule `CC(C)CCn1cnc2c(NCc3ccccc3)ncnc21` yielded a z-score of 2.07.
Turning to `S=C(NCCc1ccccc1)N1CCN(Cc2ccccc2)CC1`, the z-score is -0.499.
As to `CCN(c1ccccc1)S(=O)(=O)c1ccc(C(=O)Oc2ccc(C(C)=O)cc2)cc1`, the z-score came out at -0.819.
The same measure for `Cc1cccc(-c2cc3nc4c(c(N5CCC6(CC5)OCCO6)n3n2)CCCC4)c1`: 0.391; for `Cc1cc(NC(=O)CSc2nnc(-c3cccs3)n2N)no1`: -0.647; for `O=C(CSc1nc2c(sc3ccccc32)c(=O)n1CCO)NCC1CCCO1` (stereo not drawn): 0.0816.
`COC(=O)c1sc2nc(SCc3ccccc3C#N)n(N)c(=O)c2c1C` displayed a z-score of 0.247.
Take `CCc1cccc(C)c1NC(=O)CCCC(=O)O`: the z-score was 0.0858.
`Cc1ccc(C(=O)N/C(=C/c2cccc([N+](=O)[O-])c2)C(=O)NC(C)C)cc1` displayed a z-score of -0.0623.
As for `FC(F)Oc1ccccc1NC(=S)Nc1cccc(Cl)c1Cl`, the z-score is 3.76 (active).
The value for `Cc1ccc2nsnc2c1S(=O)(=O)NC1CC1` was 0.516; that for `COc1ccc2c(c1)c(=O)cc(-c1ccccc1)n2C` was -0.0758.
The value for `CSc1nnc(CNC(=O)C23CC4CC(CC(C4)C2)C3)n1Cc1ccccc1` was -0.331; that for `Cc1ccc(C)c(OCC(O)CN2CCC(CN3C(=O)c4cccc5cccc(c45)C3=O)CC2)c1` (stereo not drawn) was -0.000796.
In the case of `CCc1cc(C(N)=O)c(NC(=O)c2ccc(OC)cc2)s1`, the z-score is 3.98 (active).
The same measure for `O=C(O)CCC(=O)NNC(=O)c1cccc(Br)c1`: -0.13; for `CC12CCC(C(=O)N(CSC(=S)N/N=C\c3ccccc3Cl)C1=O)C2(C)C` (stereo not drawn): 16.2 (active).
